Data from PubChem BioAssay (NCI).
Compounds without any hit were thinned out: in the full panel of roughly 83,000, 20% have a hit.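 A percent growth of 40 corresponds to 60% growth inhibition; 0 means no net growth; -100 means all cells died. Active threshold: below 10.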 The source made the active and inactive calls.

Each molecule was assayed on A549/ATCC NSCLC (assay: NCI-60 one-dose screen, 48 h (100 = growth as untreated, 0 = no growth, -100 = all killed)). Conditions: 10 µM.
Description: Growth inhibition of the A549/ATCC human Non-Small Cell Lung tumor cell line is measured as a screen for anti-cancer activity. Cells are grown in 96 well plates and exposed to the test compound for 48 hours. Compounds are tested at a single concentration, which is 10^-5 M for most compounds. The reported endpoint is percent growth (GI% or GIPRCNT), where numbers from 0 - 100% represent growth inhibition, and numbers from -100% - 0 represent cell death. For example, a value of 40 represents 60% growth inhibition. A value of 0 means no net growth occurred over the course of the experiment. A value of -40 indicates 40% of cells at the beginning of the experiment died by the end of the experiment. A value of -100 means all cells are dead at the end of the experiment.
NCI-60 Human Tumor Cell Lines Screen was performed using the standard one-dose NCI protocol, which is described in more detail at https://dtp.cancer.gov/discovery_development/nci-60/default.htm.
Compounds with GIPRCNT values below 10 were considered active. Activity score was based on GIPRCNT using the following formula: […]
Score is 0 for GIPRCNT values of 100 or above, 50 for GIPRCNT values of 0, and 100 for GIPRCNT values of -100.

SMILES	growth
Cc1c(O)cccc1O	122% (inactive)
COC(=O)c1[nH]c(=O)c(C#N)c(C(=O)OC)c1C(=O)c1ccccc1	93.7% (inactive)
CCC/C=C(\C)C(C)(C#N)C(=O)OCC (stereo not given)	95.7% (inactive)
CC(=O)Nc1ccc(NC(C)=O)c2c1C(=O)c1ccccc1C2=O	96.2% (inactive)
OC(c1ccccn1)C(O)c1ccccn1 (stereo not given)	95.3% (inactive)
CCOc1ccc(/C=N/N=C(N)N)cc1OCC	95.7% (inactive)
O=C(O)c1ccnc(Br)c1	102% (inactive)
COc1ccc(-c2cc3c(nn2)-c2ccccc2C3=O)cc1	2.29% (active)
NC(=S)CN1CCOCC1	110% (inactive)
C/C(=C\c1ccc([N+](=O)[O-])cc1)C(=O)O	91.7% (inactive)
O=C(NCCNC(=O)c1ccc(Cl)cc1Cl)c1ccc(Cl)cc1Cl	104% (inactive)
CCCC(=O)Nc1ccc2c(c1)CN1C(=O)c3ccccc3C1=N2	90% (inactive)
CO[C@H]1C[C@@H]2CC[C@@H](C)[C@@](O)(O2)C(=O)C(=O)N2CCCC[C@H]2C(=O)O[C@H]([C@H](C)C[C@@H]2CC[C@@H](O)[C@H](OC)C2)CC(=O)[C@H](C)C=C(C)[C@@H](O)[C@@H](OC)C(=O)[C@H](C)C[C@H](C)/C=C/C=C/C=C1C	39% (inactive)
O=C(NCO)c1ccccc1	106% (inactive)
CCCCOC(=O)c1ccc(C(C)C)cc1	77% (inactive)
Cc1ccc(C(=O)NC2c3ccccc3Oc3ccccc32)cc1	48.9% (inactive)
CC(C)(C)n1nc(C2CC2)c(Br)c1NC(=O)c1ccccc1F	93% (inactive)
CCn1c(=O)n(C)c2c(=O)n(C)c(=O)n(C)c21	101% (inactive)
CN(C)/N=C/c1ccccc1O	104% (inactive)
N#CSc1cc(S(N)(=O)=O)ccc1N	102% (inactive)

SMILES	growth
CC(C)(O)C#CC#CC(C)(C)O	91.5% (inactive)
Cc1cc2nc(CC(=O)c3cccc([N+](=O)[O-])c3)c(=O)[nH]c2cc1C	97.9% (inactive)
COc1cccc(Sc2ccc([N+](=O)[O-])c3no[n+]([O-])c23)c1	84% (inactive)
CC(=O)OC(C(=O)O)c1ccccc1 (stereo not given)	106% (inactive)
O=C(Cc1nc2ccc([N+](=O)[O-])cc2nc1CC(=O)c1cccnc1)c1cccnc1	64.8% (inactive)
O=C(NN=C1CCCCC1)C(=O)NN=C1CCCCC1	116% (inactive)
CCOC(=O)Nc1cc2c(c(N)n1)N=C(c1ccccc1)CO2	23.3% (inactive)
Oc1ccccc1O	78.1% (inactive)
CC1CC(O)CC(C)(C)C1 (stereo not given)	97.3% (inactive)
COc1ccccc1NC(=O)c1cc2cc(Br)ccc2cc1O	3.54% (active)
CN(C)C(=O)Oc1cccc([N+](C)(C)C)c1	102% (inactive)
S=c1nn[nH]c2ccccc12	96.4% (inactive)
Oc1ccc(O)cc1	102% (inactive)
Nc1nc(OCc2ccccc2)c2[nH]cnc2n1	105% (inactive)
CC(C)C1CCCCC1O (stereo not given)	102% (inactive)
C/C(O)=C(\C=N\C(N)=S)C(=O)Nc1ccccc1	100% (inactive)
O=c1cc2oc3cc(O)c(O)cc3c(-c3ccccc3O)c-2cc1O	108% (inactive)
COc1cc(/C=C(\C#N)C(=O)c2ccccc2)ccc1OCc1ccccc1	104% (inactive)
Cc1ccc(N)cc1[N+](=O)[O-]	100% (inactive)
COc1ccccc1N=Nc1c(O)ccc2cc(S(=O)(=O)O)ccc12	100% (inactive)
